Screening results: PubChem, National Center for Advancing Translational Sciences (NCATS)
RXFP1 agonist – agonists of human relaxin receptor RXFP1 | Q9HBX9 | HEK293T-RXFP1 cAMP TR-FRET, 30 min; response scale: percent of porcine relaxin response, buffer zero | Potency, µM (doses to about 57.5 µM), usual class: activators | hit rate 0.3% among 370,000 | AID 2676; active means well fitted activation curve with a large enough effect; inconclusive means small, poorly fitted or top-dose-only effect; further: nearly all actives have a fitted effect of over 60% in size
Target sequence (Q9HBX9 whole entry, looked up): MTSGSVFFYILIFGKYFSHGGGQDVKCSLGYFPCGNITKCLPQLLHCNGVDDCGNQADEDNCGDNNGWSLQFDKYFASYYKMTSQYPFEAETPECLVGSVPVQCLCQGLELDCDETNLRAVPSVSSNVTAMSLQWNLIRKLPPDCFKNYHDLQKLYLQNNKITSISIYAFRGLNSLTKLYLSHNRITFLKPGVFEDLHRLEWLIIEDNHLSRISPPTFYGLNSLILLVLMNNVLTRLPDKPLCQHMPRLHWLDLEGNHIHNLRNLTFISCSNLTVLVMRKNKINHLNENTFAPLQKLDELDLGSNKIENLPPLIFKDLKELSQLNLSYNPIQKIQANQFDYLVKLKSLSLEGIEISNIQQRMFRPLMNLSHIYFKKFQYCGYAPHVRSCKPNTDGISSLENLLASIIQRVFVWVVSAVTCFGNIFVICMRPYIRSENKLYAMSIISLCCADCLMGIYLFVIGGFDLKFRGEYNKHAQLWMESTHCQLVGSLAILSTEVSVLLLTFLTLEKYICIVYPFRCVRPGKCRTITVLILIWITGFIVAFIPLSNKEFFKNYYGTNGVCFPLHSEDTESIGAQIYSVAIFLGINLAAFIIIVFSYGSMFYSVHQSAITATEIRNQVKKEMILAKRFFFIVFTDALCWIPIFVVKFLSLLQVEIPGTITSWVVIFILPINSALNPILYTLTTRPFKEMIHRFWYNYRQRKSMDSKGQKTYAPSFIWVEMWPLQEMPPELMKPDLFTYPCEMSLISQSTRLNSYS
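Agonist response is measured as cAMP accumulation in an RXFP1-transfected HEK293T line under PDE4 inhibition. Values are scaled between buffer-only and 29 nM porcine relaxin, and EC50s come from standard Hill equation fits.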
RXFP1 antagonist – antagonists of human relaxin receptor RXFP1. activity change, negative = inhibition, % at 57.5 µM. Q9HBX9. HEK293-RXFP1, relaxin-stimulated cAMP HTRF, 30 min; stronger effect = lower value. hit rate 0.59% among 350,000. AID 1259400;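 active means activity change of -60% or lower, but not beyond a set lower limit; inconclusive means change between -60% and -40%, or beyond the set limit; inactive means change above -40%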
gsp agonist – agonists of gsp mutant (McCune-Albright syndrome); gsp mutant cells, cAMP HTRF, 30 min; Potency, µM (doses to about 76.9 µM), actives largely listed as activators; hit rate 0.13% among 340,000; active means well fitted activation curve with a large enough effect; inconclusive means small, poorly fitted or top-dose-only effect, or another doubt; inactive means no such curve, though single readings can be large or run the other way; cell line not stated here;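 further: phosphodiesterase inhibitor Ro 20-1724 added with compounds to block cAMP breakdown; nearly all actives have a fitted effect of over 60% in size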
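Cells in DMEM/10% FBS with G418 were pretreated with compounds in DMSO plus […] (300 uM stock) for 30 min at 37C. cAMP was measured by HTRF (cAMP-d2 plus anti-cAMP antibody-K) after 30 min at room temperature.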
gsp antag – antagonists of gsp mutant (McCune-Albright syndrome). AID 624288. hit rate 0.4% among 340,000. Potency, µM (doses to about 76.9 µM), actives largely listed as inhibitors. gsp-mutant cells, cAMP HTRF, 30 min; calls by dose curve; cell line not stated here;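 further: intracellular cAMP measured with PDE inhibitor Ro 20-1724 present during compound exposure; nearly all actives have a fitted effect of over 65% in size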
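Cells, 2000/well, grown 16–24 h in DMEM 10% FBS with 0.5 mg/ml G418, then compounds plus […] (300 uM addition stock), 30 min at 37C. cAMP read by HTRF (cAMP-d2 and anti-cAMP antibody-K in lysis buffer) after 30 min RT.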
Akt phos inh – Akt phosphorylation inhibition; Neuro2A IGF-stimulated pAkt S473 HTRF, 20 min; stronger effect = lower value; activity change, % for hits at 50 µM; hit rate 0.32% among 360,000; in the data active means activity change below about -80%; inconclusive means mostly about -51% to -80%
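Single-point screen (50 µM final compound) in Neuro2A cells stimulated 20 min with 6 nM IGF at 37 deg C. After lysis, Ser473-phosphorylated Akt read by HTRF (ex 330 nm, em 615/665 nm) as the 665/615 ratio.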
A number is an active result; . = inactive; ? = inconclusive; / = no result given; [ ] = another dose, or the depositor's remark. An excerpt weighted towards active compounds, which were near 1.3% of everything screened.

SMILES	RXFP1 agonist	RXFP1 antagonist	gsp agonist	gsp antag	Akt phos inh
CC(=O)c1c(C)[nH]c(C(=O)CN2CCN(S(=O)(=O)c3ccc(C(C)C)cc3)CC2)c1C	.	.	.	35µM	.
CCOc1ccc(N=C(C)C2=C(O)c3ccccc3C2=O)cc1	.	-63	.	.	.
O=c1[nH]c(CN2CCN(c3ccccc3O)CC2)nc2ccccc12	.	.	.	.	-110%
Cc1c(OCc2ccccc2)c(=O)ccn1Cc1ccc(Cl)cc1	.	.	.	.	-114.6%
Cn1c(=O)c2[nH]c(COc3ccccc3)nc2n(C)c1=O	/	.	3.2µM	.	.
CCOc1ccccc1OCC(=O)NNC(=O)Cn1cnc2c1c(=O)n(C)c(=O)n2C	22µM	.	.[15.4 µM]	.	.
O=C(CC1C(=O)N(c2ccccc2)C(=S)N1c1ccccc1)c1ccc(Br)cc1 (stereo not given)	.	-73	.[15.4 µM]	.	.
O=C(CSc1ncc2c(n1)-c1ccc(Cl)cc1N(Cc1ccccc1)S2(=O)=O)Nc1ccc(F)c(F)c1	.	.	/	/	/
Cc1[nH]c(=S)[nH]c(=O)c1Cc1c(O)ccc2ccccc12	/	.	.	.	.
COc1cccc(S(=O)(=O)Nc2ccc(C(=O)Nc3ccncc3)cc2)c1	.	/	.	.	.
Cc1occc1C(=O)Nc1cccc(C(F)(F)F)c1	?	.	.	.	.
C/C=C1\[C@H]2C=C(C)C[C@]1(N)c1ccc(=O)[nH]c1C2	/	.	/	/	/
CC(C)(C)c1ccc(S(=O)(=O)NCc2ccc3c(c2)CCN3C(=O)c2ccccc2)cc1	.	.	/	/	/
CCOC(=O)CSc1nnc(NC(=O)c2ccco2)s1	.	.	.	.	.
CCc1cc(=O)[nH]c(SCc2nc(-c3cccc(Cl)c3)no2)n1	.	.	/	/	/
COc1ccc(-c2n[nH]c(C(F)(F)F)c2-c2cc3ccccc3o2)c(O)c1	.	-69	.	.	.
CC(C)(C)C1=Nn2c(nnc2-c2ccccn2)SC1	.	.	.	.	-110.9%
O=C(O)c1cccc(Cn2c(Cl)c(/C=N/Nc3ccccc3)sc2=O)c1	.	-74	.	.	.
Cn1c(=O)c2c(nc(NCC(O)CO)n2CCc2ccccc2)n(C)c1=O (stereo not given)	.	.	?	.	.
FC(F)(F)c1nc(N2CCCC2)ncc1-c1nnnn1-c1ccccc1	.	.	.	35µM	.
COc1ccc2c(C)cc(=S)[nH]c2c1	20µM	.	.[15.4 µM]	.	.
O=C(Nc1cccc(-c2nc3ccccc3s2)c1)c1cc(-n2cnnc2)ccc1Cl	.	/	.	?	.
Cc1cc(OCCOCC[N+](C)(C)Cc2ccccc2)ccc1C(C)(C)CC(C)(C)C	/	.	/	/	/
Cc1c(C(=O)NN2CCCCC2)nn(-c2ccc(Cl)cc2Cl)c1-c1ccc(Cl)cc1	/	-71	/	/	/
CCC(C)n1nnc2c(=O)oc3ccccc3c21 (stereo not given)	.	.	.	.	-92%
SMILES	RXFP1 agonist	RXFP1 antagonist	gsp agonist	gsp antag	Akt phos inh
CC(C)c1ccc(S(=O)(=O)N2CCN(Cc3cccc(F)c3)CC2)cc1	.	.	/	/	/
COc1ccc(C)cc1NC(=O)c1cccc(-c2ccc(OC(C)=O)cc2)c1	.	.	.[15.4 µM]	25µM	.
COc1ccc(NC(=O)c2nc(S(=O)(=O)Cc3ccc(C)cc3)ncc2Cl)cc1	.	-117.7	/	/	/
CCOC(=O)c1nc(Nc2cc(C)cc(C)c2)c2ccccc2n1	.	.	.[15.4 µM]	7.9µM	.
O=c1c2sc3ccccc3c2n(Cc2cccc(C(F)(F)F)c2)c(=O)n1Cc1ccc(F)cc1	.	/	/	/	/
CN(Cc1ccccc1)C(=O)c1ccc(CSc2nc3cccnc3n2Cc2ccccc2)cc1	.	.	/	/	/
CN1CC(c2ccccc2)C2(SC(=S)N(Cc3ccco3)C2=O)C12C(=O)Nc1ccccc12 (stereo not given)	.	.	.	.	.
CCc1ccccc1NC(=O)CN(c1cc(C(F)(F)F)ccc1Cl)S(=O)(=O)c1ccccc1	.	/	/	/	/
CCc1cccc(NC(=O)CSC2=Nc3ccccc3N=C(c3ccc(F)cc3)C2)c1	.	/	/	/	/
O=C(O)c1ccc(COc2ccccc2C=C2C(=O)c3ccccc3C2=O)cc1	.	-60	.[15.4 µM]	.	.
N#Cc1c(C(F)(F)F)cc(-c2ccccc2Cl)[nH]c1=O	.	-110	.	28µM	.
CCOCCCN1C(=O)c2[nH]nc(-c3ccccc3O)c2C1c1ccc(CC)cc1 (stereo not given)	.	.	/	/	/
CCC(C(=O)NCCCN1CCOCC1)n1c2ccccc2c2nc(=O)cc(C)n21 (stereo not given)	.	-70	.	.	.
COCCn1c(C)cc(O)c(C(c2ccccc2OC)N2CCN(c3ccccc3)CC2)c1=O (stereo not given)	.	.	/	/	/
O=C(O)c1cc(N2C(=O)C3CC=CCC3C2=O)ccc1NCc1cccnc1 (stereo not given)	.	.	.	.	-116%
O=C(CCCCn1c(=S)[nH]c2ccsc2c1=O)NCc1ccco1	.	-81	.	.	.
C(=N\Nc1nc(-c2ccccc2)cs1)/c1ccco1	.	.	.	.	.
O=C(CCCn1c(=O)c2ccccc2n(Cc2ccccc2)c1=O)NCc1ccco1	.	.	.	.	.
CN(c1ccccc1)c1nc(N)c([N+](=O)[O-])c(Nc2ccccc2)n1	.	.	.	.	.
CCOC(=O)N1CCN(S(=O)(=O)c2c(C)nc3scc(C)n3c2=O)CC1	14µM	.	?	.	/
Cc1ccc(CN2C(=O)CCC2C(=O)NC(C)C)cc1 (stereo not given)	.	.	.	.	-118.2%
O=C(NCc1cccc(Br)c1)c1cccn1-c1nnc(N2CCCCC2)s1	.	/	/	/	/
COc1ccc(Cl)cc1NC(=O)CSC1=Nc2ccccc2C2=NC(CC(=O)NCc3ccc4c(c3)OCO4)C(=O)N12 (stereo not given)	.	.	/	/	/
Cc1cccc(C)c1NC(=O)CSc1ncc2c(n1)-c1ccc(Cl)cc1N(Cc1ccccc1)S2(=O)=O	10µM	.	/	/	/
CC(=O)N(CC(O)CO)c1c(I)c(C(=O)NCCO)c(I)c(C(=O)NCC(O)CO)c1I (stereo not given)	/	.	/	/	/
SMILES	RXFP1 agonist	RXFP1 antagonist	gsp agonist	gsp antag	Akt phos inh
O=[N+]([O-])c1ccc(O)c(C=Nc2cccc3ccccc23)c1	.	-96	.	.	.
CCOC(=O)c1cc2c(=O)n3ccccc3nc2n(Cc2ccco2)c1=NC(=O)c1c(F)cccc1Cl	.	/	/	/	/
CCn1cc(C(=O)NCCN(CC(C)C)CC(C)C)c(=O)c2cc(S(=O)(=O)N(C)C3CCCCC3)ccc21	.	/	/	/	/
O=C(CCCn1c(=O)c2sccc2n(Cc2c(F)cccc2Cl)c1=O)NCc1ccccc1	.	.	/	/	/
CCCCOc1ccc(C2c3c(-c4ccccc4O)n[nH]c3C(=O)N2Cc2ccncc2)cc1OC (stereo not given)	.	.	/	/	/
COc1ccc(-c2nc(C)c(CCNC(=O)C(=O)Nc3cccc(F)c3)s2)cc1OC	.	/	/	/	/
CCCCCCn1c(C)nc2c(c1=O)c1nc3ccccc3nc1n2/N=C/c1ccco1	.	.	.	.	-108.1%
CN(c1ncnc2onc(-c3cccc(Cl)c3)c12)C1CCCCC1	.	/	/	/	/
COc1ccc(-c2nsc(SCC(=O)Nc3cc(C)on3)n2)cc1	.	.	.	.	-81%
